Most compounds without a hit are left out; they make up all but 2% or so of the library.
FUS yeast rescue – rescues growth of FUS-expressing yeast | hit rate 0.24% among 390,000 | S. cerevisiae FUS-expressing, growth rescue, OD600, 24 h | Potency, µM (series often up to 76.6 µM), actives largely listed as activators;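 note: potency is the fitted concentration of half-maximal effect; plate controls were DMSO vehicle for no effect and reference control for full effect; nearly all actives have a fitted effect of over 55% in size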
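Yeast expressing FUS under galactose induction, OD 0.005 in 2% galactose medium; compounds in a dilution series, 24 h at 30C. Growth rescue by absorbance at 600 nm; CP55940 positive control, DMSO negative.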
TDP-43 yeast inh – TDP-43 toxicity inhibition in yeast; TDP-43 expressing yeast growth rescue, BacTiter-Glo, 24 h; Potency, µM (doses to about 46.1 µM), for inactives: at the highest dose growth rescue (activation), actives largely listed as activators; hit rate 1.8% among 410,000; AID 652104; note: potency is the fitted concentration of half-maximal effect; % of control where 0% means no effect; nearly all actives have a fitted effect of over 50% in size
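Readout is BacTiter-Glo luminescence of cell growth, so inhibitors register as activators. TDP-43-expressing yeast at OD600=0.02 in galactose medium, after raffinose pregrowth to mid-log, were incubated with compound for 24 hr at 30 deg C.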
Abeta yeast res – restores growth of yeast expressing A-beta42 peptide | yeast expressing A-beta42, growth rescue, OD600, 48 h; response scale: 0% DMSO, 100% iron-clioquinol control | Potency, µM (series often up to 46.1 µM), most hits filed as activators | hit rate 0.063% among 410,000 | AID 1347071; note: potency is the fitted concentration of half-maximal effect; nearly all actives have a fitted effect of over 55% in size
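Yeast growth medium received pinned compounds, then yeast cells expressing toxic A-beta were added; plates incubated at 30 C for 48 hr. Growth read as absorbance at 600 nm, normalized to DMSO and equimolar FeCl3 plus clioquinol controls.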
LDHA block – inhibitors of human lactate dehydrogenase A; P00338; purified LDHA, NADH/diaphorase-resazurin fluorescence; stronger effect = lower value; activity change, % (values are at about 110 or 230 µM); hit rate 0.15% among 480,000; in the data active = activity change below about -30%; inconclusive = mostly about -25% to -30%;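 note: plate controls were DMSO wells for no effect and wells without enzyme for full effect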
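Enzyme activity of human lactate dehydrogenase 5 (2 nM; 0.06 mM NADH, 0.2 mM pyruvate, 5 min, RT) is measured via a resazurin/diaphorase fluorescence readout of residual NADH.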
mIDH1 inhibitor – inhibitors of human mutant IDH1 R132H | IDH1-R132H enzyme, NADPH consumption, diaphorase/resazurin fluorescence | Potency, µM (doses to about 76.6 µM), without a hit: at the highest dose activity change, negative = inhibition, usual class: inhibitors | hit rate 0.093% among 390,000; note: potency is the fitted concentration of half-maximal effect; % is set by controls: 0 for no effect and ±100 for the full control effect; nearly all actives have a fitted effect of over 65% in size
Target sequence (O75874 whole entry R132H, stated change not applied): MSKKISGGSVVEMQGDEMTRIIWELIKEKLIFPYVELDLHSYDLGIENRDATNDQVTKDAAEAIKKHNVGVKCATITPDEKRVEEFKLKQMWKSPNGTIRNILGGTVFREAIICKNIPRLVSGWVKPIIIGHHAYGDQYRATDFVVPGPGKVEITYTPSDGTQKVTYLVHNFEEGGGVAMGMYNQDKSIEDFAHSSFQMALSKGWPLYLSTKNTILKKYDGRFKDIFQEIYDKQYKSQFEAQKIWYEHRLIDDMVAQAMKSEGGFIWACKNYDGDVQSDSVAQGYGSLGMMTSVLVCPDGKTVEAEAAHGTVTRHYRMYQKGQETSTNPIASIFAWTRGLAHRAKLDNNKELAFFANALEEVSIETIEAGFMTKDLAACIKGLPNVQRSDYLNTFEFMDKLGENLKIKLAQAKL
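IDH1-R132H (0.5 ug/mL) preincubated 30 min with compound, then NADPH (0.016 mM) and alpha-KG (2 mM) added; 80 min at RT, pH 7.5. Remaining NADPH coupled via diaphorase/resazurin to fluorescence (540/590 nm); concentration-response curves normalized to no-enzyme control.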
aSyn rescue – alpha-synuclein toxicity inhibition in yeast. Yeast expressing alpha-synuclein, growth rescue, BacTiter-Glo, 24 h. Potency, µM (top dose mostly 46.1 µM), for inactives: at the top dose growth rescue (activation), most hits filed as activators. hit rate 0.14% among 370,000; note: potency is the fitted concentration of half-maximal effect; % of control where 0% means no effect; nearly all actives have a fitted effect of over 65% in size
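Readout is rescue of growth in alpha-synuclein-expressing yeast, so inhibitors of toxicity appear as activators. Growth after 24 hr at 30 deg C in galactose medium is quantified by luminescence.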
* hit, by the source's call; i = inactive; ? = inconclusive; . = not tested or not shown; [ ] = remark or other dose. Unless noted, calls come from the whole dose curve; as a rule, active = well fitted curve in the direction sought with a large enough effect; inconclusive = small, poorly fitted or top-dose-only effect, or another doubt; inactive = no such curve, though single readings can be large; an effect the other way counts as inactive or inconclusive.

SMILES	FUS yeast rescue	TDP-43 yeast inh	Abeta yeast res	LDHA block	mIDH1 inhibitor	aSyn rescue
O=C(COC(=O)/C=C/c1ccc(C(F)(F)F)cc1)NCC1CCCO1 (configuration not stated)	i	25.1µM*	i	-6.6	8.6%	6.9%
Cc1nc2cccc(C(=O)Oc3ccc(Cl)cc3)c2o1	.	.	.	3.7	.	.
O=C(NC(=S)N1CCN(c2ccc(Cl)cc2[N+](=O)[O-])CC1)c1ccco1	i	12.6µM*	i	-3.5	2.4%	-0.8%
Cc1ccc(/C=N/n2cc(-c3ccccc3)[nH]c2=S)s1	i	24.5%	4.47µM*	-4.7	-1.2%	-2.4%
S=c1[nH]nc(COc2ccc(Cl)cc2)n1Cc1ccco1	i	?	12.6µM*	-13.5	-7.0%	5.2%
Cc1ccc(S(=O)(=O)Nc2cccc3c2O[C@H](CN(C)Cc2ccc(-c4ccccc4)cc2)[C@@H](C)CN([C@H](C)CO)C3=O)cc1	?	27.4%	i	4.9	12.3%	3.9%
Cc1ccccc1N1C(=O)C(Cl)=C(N2CCOCC2)C1=O	i	8.0%	i	-2.1	-5.9%	2.2%
Cc1ccccc1OCC(=O)N/N=C/c1cc2ccccc2nc1Cl	i	0.0%	i	-4.8	-6.0%	-6.1%
CCN(CC)S(=O)(=O)c1ccc(N(C)C)c(NS(=O)(=O)c2c(C)cc(C)cc2C)c1	.	.	.	-3.0	.	.
O=C(O)C(c1ccccc1)N1C(=O)/C(=C\c2ccc(-c3ccccc3Cl)o2)SC1=S (configuration not stated)	i	-4.6%	i	-30.2*	-20.1%	13.7%
CN(C)c1nc2ccccc2c(N)c1-c1ccccc1	i	1.9%	i	-38.3*	4.8%	-4.3%
COc1ccc(S(=O)(=O)Nc2cccc3c2O[C@H](CN(C)S(=O)(=O)c2cccs2)[C@@H](C)CN([C@H](C)CO)C3=O)cc1	?	-19.5%	i	-3.4	6.2%	-2.9%
O=C(Oc1oc(-c2ccco2)nc1C=Nc1ccccc1)c1ccoc1	i	-22.3%	i	1.6	-4.5%	?
COc1ccc(S(=O)(=O)Nc2cccc3c2O[C@H](CN(C)S(=O)(=O)c2ccc(Cl)cc2)[C@H](C)CN([C@H](C)CO)C3=O)cc1	10µM*	0.0%	i	-2.5	-8.7%	-7.2%
O=C(NCc1cccc(Cl)c1)c1ccc2nc(N3CCOCC3)sc2c1	i	25.1µM*	i	0.3	-14.3%	3.9%
Cc1noc(C)c1COc1ccccc1C(=O)N(C)Cc1ccc(F)cc1	i	8.1%	i	-6.1	-6.0%	1.0%
CCOC(=O)c1cnc2ccc(OC)cc2c1Nc1cccc(Cl)c1	.	.	.	2.8	.	.
c1ccc2c(c1)OCC(c1csc3ncnc(N4CCCCC4)c13)O2 (configuration not stated)	i	-10.0%	i	2.8	-3.7%	-7.7%
Cc1cccc(OCCCC(=O)NNC(=O)c2ccncc2)c1	i	-5.6%	i	-11.1	-8.7%	0.2%
CN(C)c1ccc(C(=S)N2CCCCCC2)cc1	i	-11.9%	i	-2.5	7.7%	1.0%
CCCCCCOC(=O)c1ccc(OC(=O)c2cccnc2)cc1	i	22.9%	i	-3.5	7.0%	2.8%
O=S(=O)(c1ccc(Oc2ccc(Br)cc2)cc1)N1CCOCC1	i	25.1µM*	i	-2.8	0.9%	-2.1%
O=C(NCc1ccccc1Cl)c1cnc2n(c1=O)CCS2	i	?	i	-12.1	7.7%	-2.1%
Cc1cc(C)nc(NS(=O)(=O)c2ccc(NC(=O)c3cccs3)cc2)n1	i	-18.4%	i	-10.8	-3.6%	1.0%
O=C(O)c1cccc(NC(=O)c2cccc(S(=O)(=O)Nc3cccc(C(=O)O)c3)c2)c1	i	-1.9%	i	-2.5	1.5%	.
SMILES	FUS yeast rescue	TDP-43 yeast inh	Abeta yeast res	LDHA block	mIDH1 inhibitor	aSyn rescue
Cc1ccc(-c2csc3nc[nH]c(=S)c23)cc1C	i	25.1µM*	?	-3.8	-6.3%	?
CCN(c1ccccc1)C(CNS(=O)(=O)c1ccccc1)c1ccccc1 (configuration not stated)	i	17.8µM*	i	-2.7	.	.
COc1ccc(/C=C/C(=O)Oc2ccc(C=O)cc2OC)cc1	i	27.9%	i	-2.6	5.3%	1.3%
O=C1C=C(/C=C/c2ccccc2)C[C@@H](c2ccc3c(c2)OCO3)C1	i	20µM*	i	0.5	-2.9%	9.7%
Cc1ccc(-c2nc(SCC(=O)N3CCCc4ccccc43)n3[nH]c(=O)cc3n2)cc1	.	.	.	4.1	.	.
CC(C)c1ccc(NC(=O)CSC2=Nc3ccccc3C3=NC(CC(=O)NCc4cccs4)C(=O)N23)cc1 (configuration not stated)	i	?	12.6µM*	-9.7	-20.5%	.
Cn1cc(C(C[N+](=O)[O-])c2ccccc2)c2ccccc21 (configuration not stated)	i	12.6µM*	i	-0.5	0.1%	12.5%
CCOc1ccc(NC(=S)NC(=O)c2c(Br)cnn2C)c([N+](=O)[O-])c1	i	15.8µM*	i	-2.2	6.1%	-4.4%
CC(=O)NC(c1cccc(F)c1)c1nc(-c2cccc(C(C)C)c2)cs1 (configuration not stated)	?	25.1µM*	i	0.8	.	?
COc1ccccc1C1CCN(C(=O)c2cccs2)CC1	i	12.6µM*	i	-10.2	13.4%	-2.7%
Cn1c(Sc2ncc(C(F)(F)F)cc2Cl)nnc1-c1ccccc1	.	.	.	-14.9	.	.
COc1cc(CCc2ccccc2)c(C(=O)O)c(O)c1CC=C(C)C	i	2.9%	i	2.7	3.1%	-3.3%
CCCCCn1cc2c(c1-c1ccccc1Br)c(=O)n(C)c(=O)n2C	i	17.8µM*	i	-3.8	13.7%	.
CCCCCC(=O)N1C[C@@H](n2cc(C3CC3)nn2)[C@H](O)C[C@@H]1c1ccc(C)cc1	i	0.0%	i	-31.9*	2.4%	?
CC1=C/C(=N/NC(=S)NC2CCCCC2)CC(C)(C)C1	.	.	.	-1.4	.	.
CC(OC(=O)c1ccc(C(N)=O)cc1)C(=O)NC(C)c1ccccc1 (configuration not stated)	.	.	.	3.5	.	.
COC(=O)CNC(=O)Nc1c(-c2cccnc2)[nH]c2ccccc12	.	.	.	-4.7	.	.
COc1cc(CCc2ccccc2)c(C(=O)O)c(O)c1C/C=C(/C)CCC=C(C)C	i	4.5%	i	-38.4*	-15.0%	-35.7%

Assay outcomes deposited in PubChem BioAssay by National Center for Advancing Translational Sciences (NCATS).
